What all share (test): HT-SELEX; 20 mM HEPES pH 7, 140 mM KCl, 5 mM NaCl, 1 mM K2HPO4, 2 mM MgSO4, 100 uM EGTA, ZnSO4, 0.1% Tween20; room temperature, 1 h; high values mean tight binding
What all share (conditions): protein: ivt; tags: eGFP (N-terminal); dsDNA, one strand shown

One test addresses ZNF721 full-length (Homo sapiens, UniProt Q8TF20-2 1-923). In outline: (§1)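 Full-length or DNA-binding-domain forms of a tagged transcription factor were produced in HEK293 lysate or cell-free extract and immobilised on beads. Incubation with a randomized 40-base DNA library ran for 1 h at room temperature in HEPES/KCl low-stringency buffer with Tween20, after which bound DNA was washed, heat-eluted, PCR-amplified over successive cycles and Illumina-sequenced. Binding strength is given as the relative k-mer count in selected reads, higher for tighter binding.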

The next test addresses ZNF721 DBD1 (Homo sapiens, UniProt Q8TF20-2 29-461). In outline:
as §1

The next test has as its target ZNF721 DBD2 (Homo sapiens, UniProt Q8TF20-2 395-923). In outline:
as §1

Chain of ZNF721 DBD1 (Q8TF20 17-449): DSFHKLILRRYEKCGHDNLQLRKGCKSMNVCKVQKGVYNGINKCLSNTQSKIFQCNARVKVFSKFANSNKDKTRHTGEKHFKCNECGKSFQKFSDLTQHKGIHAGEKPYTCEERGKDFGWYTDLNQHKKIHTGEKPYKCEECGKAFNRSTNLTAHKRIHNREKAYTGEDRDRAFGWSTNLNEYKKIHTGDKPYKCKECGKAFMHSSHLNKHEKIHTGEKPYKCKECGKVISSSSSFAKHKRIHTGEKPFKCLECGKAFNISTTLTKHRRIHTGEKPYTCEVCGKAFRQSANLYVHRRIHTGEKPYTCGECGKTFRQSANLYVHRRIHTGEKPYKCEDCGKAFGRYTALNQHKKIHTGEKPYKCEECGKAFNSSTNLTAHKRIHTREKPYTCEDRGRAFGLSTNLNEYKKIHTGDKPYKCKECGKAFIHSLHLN
Chain of ZNF721 full-length (Q8TF20 other isoform, or with tags, fused parts or gaps): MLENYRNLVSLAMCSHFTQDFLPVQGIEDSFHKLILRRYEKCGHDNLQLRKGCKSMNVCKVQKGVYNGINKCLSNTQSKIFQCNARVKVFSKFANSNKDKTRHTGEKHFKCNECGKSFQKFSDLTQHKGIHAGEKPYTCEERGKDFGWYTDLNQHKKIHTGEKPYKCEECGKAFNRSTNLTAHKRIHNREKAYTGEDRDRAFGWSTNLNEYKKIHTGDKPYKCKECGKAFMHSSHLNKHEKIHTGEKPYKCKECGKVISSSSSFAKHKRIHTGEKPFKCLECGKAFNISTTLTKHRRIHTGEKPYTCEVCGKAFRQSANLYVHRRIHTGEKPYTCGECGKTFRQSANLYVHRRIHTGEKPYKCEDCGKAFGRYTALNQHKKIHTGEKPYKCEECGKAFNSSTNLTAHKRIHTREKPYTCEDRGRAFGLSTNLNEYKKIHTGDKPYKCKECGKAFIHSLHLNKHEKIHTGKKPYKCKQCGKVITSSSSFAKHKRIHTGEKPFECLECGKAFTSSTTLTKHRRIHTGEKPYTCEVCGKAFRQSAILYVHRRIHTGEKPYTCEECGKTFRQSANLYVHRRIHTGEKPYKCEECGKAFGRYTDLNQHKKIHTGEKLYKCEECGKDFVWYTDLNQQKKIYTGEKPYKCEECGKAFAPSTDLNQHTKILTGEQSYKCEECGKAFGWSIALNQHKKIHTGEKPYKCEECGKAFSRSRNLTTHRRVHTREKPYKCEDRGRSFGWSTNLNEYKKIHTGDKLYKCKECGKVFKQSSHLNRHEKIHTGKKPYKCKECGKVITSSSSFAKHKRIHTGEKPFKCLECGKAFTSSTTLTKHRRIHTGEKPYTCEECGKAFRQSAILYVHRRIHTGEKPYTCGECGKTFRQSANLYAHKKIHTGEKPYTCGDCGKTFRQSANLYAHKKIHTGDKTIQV
Chain of ZNF721 DBD2 (Q8TF20 383-911): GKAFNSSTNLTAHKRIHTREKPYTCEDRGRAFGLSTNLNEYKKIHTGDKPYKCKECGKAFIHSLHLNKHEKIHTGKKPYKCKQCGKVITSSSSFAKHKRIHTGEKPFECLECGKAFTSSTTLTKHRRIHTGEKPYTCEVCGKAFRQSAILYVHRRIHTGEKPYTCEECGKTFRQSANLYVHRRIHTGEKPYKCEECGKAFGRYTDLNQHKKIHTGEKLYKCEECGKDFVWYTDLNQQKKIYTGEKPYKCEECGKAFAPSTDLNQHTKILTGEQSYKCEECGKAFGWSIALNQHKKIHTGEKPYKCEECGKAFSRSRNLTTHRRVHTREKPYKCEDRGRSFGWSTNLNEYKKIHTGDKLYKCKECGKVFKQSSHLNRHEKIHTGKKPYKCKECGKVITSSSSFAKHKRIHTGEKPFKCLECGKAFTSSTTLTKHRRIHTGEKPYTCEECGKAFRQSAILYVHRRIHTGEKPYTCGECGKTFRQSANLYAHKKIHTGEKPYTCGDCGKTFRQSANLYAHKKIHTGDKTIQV

For ACCCCCCCCA, the binding signal with ZNF721 full-length worked out at 0.154 relative 10-mer count; with ZNF721 DBD1, 0.005 relative 10-mer count; with ZNF721 DBD2 it was 0.00276 relative 10-mer count.

For AAAAAAGGTA, the results for the binding signal with ZNF721 full-length, with ZNF721 DBD1 and with ZNF721 DBD2 were 0.109 relative 10-mer count, 0.00752 relative 10-mer count and 0.0674 relative 10-mer count, respectively.

Regarding CCCCTCCCCG, the binding signal in the test with ZNF721 full-length came out at 0.128 relative 10-mer count; with ZNF721 DBD1, 0.00527 relative 10-mer count; with ZNF721 DBD2 it was 0.00216 relative 10-mer count.

As for CCCCCACCCA, the binding signal with ZNF721 full-length was found to be 0.256 relative 10-mer count; in the test with ZNF721 DBD1, 0.00931 relative 10-mer count; in the test with ZNF721 DBD2 it was 0.00348 relative 10-mer count.

Regarding CCACCTCCCC, the binding signal with ZNF721 full-length is 0.278 relative 10-mer count; with ZNF721 DBD1, 0.0134 relative 10-mer count; with ZNF721 DBD2, 0.00336 relative 10-mer count.

On to CAAAAAAAAC, for which the binding signal with ZNF721 full-length was 0.123 relative 10-mer count; in the test with ZNF721 DBD1 it was 0.00243 relative 10-mer count; with ZNF721 DBD2 it was 0.0838 relative 10-mer count.

Regarding CCCATCCCCA, the binding signal with ZNF721 full-length was 0.106 relative 10-mer count; with ZNF721 DBD1, 0.00472 relative 10-mer count; in the test with ZNF721 DBD2 it was 0.00551 relative 10-mer count.

On to CCGTCCCCCC, for which the binding signal with ZNF721 full-length was 0.15 relative 10-mer count; in the test with ZNF721 DBD1, 0.00693 relative 10-mer count; in the test with ZNF721 DBD2, 0.00192 relative 10-mer count.

Consider CCCCACCACG, for which the binding signal in the test with ZNF721 full-length turned out to be 0.11 relative 10-mer count; with ZNF721 DBD1, 0.0039 relative 10-mer count; with ZNF721 DBD2 it was 0.00623 relative 10-mer count.

Consider TCCCCCCCCA, for which the values for the binding signal in the test with ZNF721 full-length, in the test with ZNF721 DBD1 and with ZNF721 DBD2 were 0.116 relative 10-mer count, 0.005 relative 10-mer count and 0.00264 relative 10-mer count, respectively.

In the case of CCACCCCAAC, the binding signal amounted to 0.162 relative 10-mer count with ZNF721 full-length, 0.00601 relative 10-mer count in the test with ZNF721 DBD1 and 0.00659 relative 10-mer count with ZNF721 DBD2.

As to AAAAAGCGTA, the values for the binding signal with ZNF721 full-length, with ZNF721 DBD1 and with ZNF721 DBD2 were 0.178 relative 10-mer count, 0.0453 relative 10-mer count and 0.0266 relative 10-mer count, respectively.

With CCGAAAAAAA, the binding signal with ZNF721 full-length is 0.115 relative 10-mer count; in the test with ZNF721 DBD1, 0.0118 relative 10-mer count; in the test with ZNF721 DBD2, 0.0585 relative 10-mer count.

In the case of ACCCCCTCCC, the binding signal with ZNF721 full-length worked out at 0.158 relative 10-mer count; in the test with ZNF721 DBD1 it was 0.00807 relative 10-mer count; in the test with ZNF721 DBD2, 0.00503 relative 10-mer count.

With AAGCAGTACC, the binding signal was 0.153 relative 10-mer count in the test with ZNF721 full-length, 0.0727 relative 10-mer count in the test with ZNF721 DBD1 and 0.0326 relative 10-mer count in the test with ZNF721 DBD2.

As to CCCCCCACCG, the results for the binding signal in the test with ZNF721 full-length, in the test with ZNF721 DBD1 and in the test with ZNF721 DBD2 were 0.17 relative 10-mer count, 0.00605 relative 10-mer count and 0.0036 relative 10-mer count, respectively.

Take CCCCCCCATC: the binding signal in the test with ZNF721 full-length worked out at 0.115 relative 10-mer count; with ZNF721 DBD1, 0.00358 relative 10-mer count; with ZNF721 DBD2, 0.00324 relative 10-mer count.

On to ACAGCGTACC, for which the binding signal was 0.193 relative 10-mer count with ZNF721 full-length, 0.00115 relative 10-mer count with ZNF721 DBD1 and 0.259 relative 10-mer count in the test with ZNF721 DBD2.

Take GAAAAGCAGC: the binding signal with ZNF721 full-length came out at 0.106 relative 10-mer count; in the test with ZNF721 DBD1 it was 0.00147 relative 10-mer count; in the test with ZNF721 DBD2 it was 0.125 relative 10-mer count.

In the case of AAGCTGCACC, the binding signal in the test with ZNF721 full-length came to 0.143 relative 10-mer count; in the test with ZNF721 DBD1, 0.0827 relative 10-mer count; with ZNF721 DBD2 it was 0.0024 relative 10-mer count.

For ACCCACCCCA, the figures for the binding signal with ZNF721 full-length, in the test with ZNF721 DBD1 and with ZNF721 DBD2 were 0.167 relative 10-mer count, 0.00798 relative 10-mer count and 0.00515 relative 10-mer count, respectively.

For CCCCACCAAC, the binding signal stood at 0.136 relative 10-mer count in the test with ZNF721 full-length, 0.00638 relative 10-mer count in the test with ZNF721 DBD1 and 0.00791 relative 10-mer count with ZNF721 DBD2.

As for CCCTCCCCAC, the binding signal with ZNF721 full-length was 0.217 relative 10-mer count; with ZNF721 DBD1, 0.00977 relative 10-mer count; with ZNF721 DBD2, 0.00863 relative 10-mer count.

For CCCCCCACGC, the figures for the binding signal with ZNF721 full-length, with ZNF721 DBD1 and with ZNF721 DBD2 were 0.139 relative 10-mer count, 0.00404 relative 10-mer count and 0.00324 relative 10-mer count, respectively.

In the case of AGGGAGGGGG, the binding signal in the test with ZNF721 full-length was 0.15 relative 10-mer count; in the test with ZNF721 DBD1 it was 0.00628 relative 10-mer count; in the test with ZNF721 DBD2, 0.00384 relative 10-mer count.

CCCCCGTCCC: the binding signal with ZNF721 full-length came out at 0.173 relative 10-mer count; with ZNF721 DBD1 it was 0.00642 relative 10-mer count; with ZNF721 DBD2, 0.00252 relative 10-mer count.

In the case of CCCACTCCCC, the binding signal in the test with ZNF721 full-length stood at 0.155 relative 10-mer count; in the test with ZNF721 DBD1, 0.00656 relative 10-mer count; with ZNF721 DBD2 it was 0.00372 relative 10-mer count.

In the case of CCCCGACCAC, the figures for the binding signal in the test with ZNF721 full-length, in the test with ZNF721 DBD1 and with ZNF721 DBD2 were 0.111 relative 10-mer count, 0.00422 relative 10-mer count and 0.00395 relative 10-mer count, respectively.

As for CACCATCCCC, the binding signal in the test with ZNF721 full-length is 0.118 relative 10-mer count; with ZNF721 DBD1, 0.00468 relative 10-mer count; in the test with ZNF721 DBD2, 0.003 relative 10-mer count.

Turning to CCTCCCCCGC, the figures for the binding signal with ZNF721 full-length, with ZNF721 DBD1 and with ZNF721 DBD2 were 0.131 relative 10-mer count, 0.00647 relative 10-mer count and 0.00348 relative 10-mer count, respectively.

For the origin of these results see article PMC13541613, “GHT-SELEX demonstrates unexpectedly high intrinsic sequence specificity and complex DNA binding of many human transcription factors”.
